According to PubChem BioAssay (NCATS):
Inconclusive results are not listed. Where a call stands in place of a potency, no number is given. A number with no mark means an inactive call. The source made the active and inactive calls. Unless noted, calls come from the whole dose curve; as a rule, active = well fitted curve in the direction sought with a large enough effect; inconclusive = small, poorly fitted or top-dose-only effect, or another doubt; inactive = no such curve, though single readings can be large; an effect the other way counts as inactive or inconclusive.

Assays:
[1] = Primary qHTS for inhibitors of La Crosse Virus (LACV) - induced cell death in SH-SY5Y cells (AID 1508616);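 note: top concentration of the series differs between compounds; higher means more rescue of cells from virus-induced death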
Procedure, shortened: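 Cytopathicity rescue screen: compounds pinned onto SH-SY5Y cells, which are then infected with LACV (MOI 0.01) and held 6 days at 37C. Percent activity is scaled between infected DMSO control and uninfected DMSO control.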

[2] = target: Calcium and integrin-binding protein 1 (Homo sapiens) (UniProt Q99828); assay: Primary qHTS for Identification of Calcium Integrin Binding Protein 1 (CIB1) Competitor (AID 1508620);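 note: GST tagged CIB1 binding a fluorescein labelled alphaIIb integrin peptide tracer; top concentration of the series differs between compounds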
Procedure, shortened: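 Fluorescence polarization competition: GST-tagged CIB1 (1 uM final) preincubated with compound 15 min at room temperature, then FITC-labelled alphaIIb peptide (100 nM final) added. After 15 min at room temperature, polarization read at Ex 480/Em 540.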

[3] = A High-Content qHTS Against Drug Library for the Identification of Small Molecules that Inhibit DYT1 Early Onset Primary Dystonia-Associated Cell Pathology (AID 1645839; calls by dose curve; note: series mostly up to about 46 µM)
Procedure, shortened: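 Cells were seeded and left for 24 h, then dosed with compound alongside tetracycline induction of mutant EGFP-TorsinA. They were incubated for 48 h, fixed in 4% paraformaldehyde, permeabilized and imaged for mislocalization (%pathology) and cell count.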

[4] = target: Cytochrome P450 2D6 (Homo sapiens) (UniProt P10635); assay: Cytochrome P450 family 2 subfamily D member 6 (CYP2D6) small molecule antagonists: luciferase biochemical (cell-free) qHTS assay (AID 1645840; active = well fitted curve in the direction sought with a large enough effect in the repeat runs; an effect the other way counts as inactive or inconclusive; note: nearly all actives have a fitted effect of over 55% in size; note: potency is the fitted concentration of half-maximal effect)
Procedure, shortened: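 P450-Glo CYP2D6 system: proluciferin substrate converted by enzyme to luciferin, read by luminescence proportional to activity. Enzyme-substrate mix with compound 10 min at room temperature, then NADPH regeneration 1 h before detection reagent.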

[5] = target: Cytochrome P450 2C9 (Homo sapiens) (UniProt P11712); assay: Cytochrome P450 family 2 subfamily C member 9 (CYP2C9) small molecule antagonists: luciferase biochemical (cell-free) qHTS assay (AID 1645842; active = well fitted curve in the direction sought with a large enough effect in the repeat runs; an effect the other way counts as inactive or inconclusive; note: nearly all actives have a fitted effect of over 55% in size; note: potency is the fitted concentration of half-maximal effect)
Procedure, shortened: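 P450-Glo CYP2C9 system: proluciferin substrate with enzyme in mix containing 0.4% BSA, 10 min at room temperature, then NADPH regeneration solution added and incubated 1 h at 37C. Detection reagent stopped reaction; luminescence read after 20 min as RLU.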

[6] = target: Calcium and integrin-binding protein 1 (Homo sapiens) (UniProt Q99828); assay: Validation qHTS for Identification of Calcium Integrin Binding protein 1 (CIB1) Competitor (AID 1508618)
Procedure, shortened: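 In this qHTS validation, the LOPAC set (up to 114 uM) was tested for blocking CIB1 binding to a fluorescein-tagged alphaIIb peptide, with FP detection at 480/540 nm.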

[7] = Counterscreen qHTS for small molecule stabilizers of the endoplasmic reticulum resident proteome: GLuc-NoTag assay (AID 1508627);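 note: SH-SY5Y cells given compound then 100 nM thapsigargin to empty ER calcium; series mostly up to about 76 µM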
Procedure, shortened: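 Counterscreen line: SH-SY5Y-GLuc-NoTag. Seed, 5 h; compound, 19 h; thapsigargin 100 nM, 4 h; 37C/5% CO2. Readout: secreted GLuc luminescence, coelenterazine 0.07x final, no lysis.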

[8] = Confirmatory qHTS for small molecule stabilizers of the endoplasmic reticulum resident proteome: Secreted ER Calcium Modulated Protein (SERCaMP) assay (AID 1508628); note: series mostly up to about 76 µM; nearly all actives have a fitted effect of over 40% in size
Procedure, shortened: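 GLuc-SERCaMP-expressing SH-SY5Y cells, pretreated 16 h with compound, are challenged with thapsigargin to empty ER calcium stores; after 4 h, coelenterazine is added directly to the medium and luminescence is imaged.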

[9] = Cell Viability qHTS for small molecule stabilizers of the endoplasmic reticulum resident proteome (AID 1508629); conditions: cell viability counter-screen, 100 nM thapsigargin for final 4 h;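 note: human SH-SY5Y neuroblastoma cells carrying the GLuc-SERCaMP reporter; compound exposure about 46 h in total before the viability read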
[10] = Primary qHTS for small molecule stabilizers of the endoplasmic reticulum resident proteome: Secreted ER Calcium Modulated Protein (SERCaMP) assay (AID 1508630)
Procedure, shortened: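 The SH-SY5Y reporter protocol was run at 3 concentrations up to 38.3 uM (primary) or 11 concentrations (follow-up): 16 h compound, 100 nM thapsigargin for 4 h, then extracellular luciferase luminescence.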

Chain of Cytochrome P450 2D6 (Homo sapiens) (P10635 whole entry, looked up): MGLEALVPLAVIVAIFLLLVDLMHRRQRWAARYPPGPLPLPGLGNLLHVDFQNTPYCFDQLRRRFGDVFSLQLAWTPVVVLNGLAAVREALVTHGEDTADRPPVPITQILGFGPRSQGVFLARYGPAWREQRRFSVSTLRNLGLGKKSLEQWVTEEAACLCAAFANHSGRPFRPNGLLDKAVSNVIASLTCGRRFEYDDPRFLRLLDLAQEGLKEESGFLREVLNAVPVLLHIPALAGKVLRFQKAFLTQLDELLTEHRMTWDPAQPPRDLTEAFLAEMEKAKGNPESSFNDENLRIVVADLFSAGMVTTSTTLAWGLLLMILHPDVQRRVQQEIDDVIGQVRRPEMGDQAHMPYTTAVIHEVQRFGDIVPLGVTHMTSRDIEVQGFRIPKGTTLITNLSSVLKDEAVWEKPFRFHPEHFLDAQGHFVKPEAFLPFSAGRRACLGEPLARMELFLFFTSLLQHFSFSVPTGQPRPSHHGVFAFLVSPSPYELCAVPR
Chain of Cytochrome P450 2C9 (Homo sapiens) (P11712 whole entry, looked up): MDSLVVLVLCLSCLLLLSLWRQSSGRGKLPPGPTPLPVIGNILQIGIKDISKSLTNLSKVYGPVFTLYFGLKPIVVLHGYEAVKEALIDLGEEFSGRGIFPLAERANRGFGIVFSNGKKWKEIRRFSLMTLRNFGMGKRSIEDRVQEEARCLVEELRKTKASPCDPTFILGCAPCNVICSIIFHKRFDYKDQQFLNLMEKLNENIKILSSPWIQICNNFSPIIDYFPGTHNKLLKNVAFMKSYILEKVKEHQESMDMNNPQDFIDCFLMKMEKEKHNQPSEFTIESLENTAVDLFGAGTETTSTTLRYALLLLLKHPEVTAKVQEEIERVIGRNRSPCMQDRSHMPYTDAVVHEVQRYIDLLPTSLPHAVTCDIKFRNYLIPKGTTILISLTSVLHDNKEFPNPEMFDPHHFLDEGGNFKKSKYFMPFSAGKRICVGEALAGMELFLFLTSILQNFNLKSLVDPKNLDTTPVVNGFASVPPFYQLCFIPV
Chain of Calcium and integrin-binding protein 1 (Homo sapiens) (Q99828 whole entry, looked up): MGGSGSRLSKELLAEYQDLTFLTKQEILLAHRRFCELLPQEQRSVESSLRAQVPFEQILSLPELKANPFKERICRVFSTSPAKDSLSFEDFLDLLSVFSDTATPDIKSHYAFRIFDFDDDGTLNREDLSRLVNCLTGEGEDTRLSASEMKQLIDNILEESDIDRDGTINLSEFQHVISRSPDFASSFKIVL

Row | Compound | Potency [1] | Potency [2] | Potency [3] | Potency [4] | Potency [5] | Potency [6] | Potency [7] | Potency [8] | max response [9] [%] | outcome [10]
1 | CC(C)(N)Cc1ccc(Cl)cc1 | inactive | inactive | inactive | 6170 nM (active) | inactive | – | – | – | – | –
2 | CCC1(C2=NCCN2)Cc2ccccc2O1 (stereo not given) | inactive | inactive | inactive | – | inactive | inactive | – | – | – | –
3 | CC[N+]1(C)CCCC(OC(=O)C(O)(c2ccccc2)c2ccccc2)C1 (stereo not given) | inactive | inactive | inactive | 2750 nM (active) | inactive | – | – | – | – | –
4 | CC(C)=CCOc1c2occc2cc2ccc(=O)oc12 | inactive | inactive | inactive | 871 nM (active) | 347 nM (active) | inactive | – | – | – | –
5 | CC(=O)[C@H]1CC[C@H]2[C@@H]3CC[C@H]4C[C@H](O)CC[C@]4(C)[C@H]3C(=O)C[C@]12C | inactive | inactive | inactive | – | – | inactive | – | – | – | –
6 | CCCC(C)(COC(N)=O)COC(=O)NC(C)C (stereo not given) | inactive | inactive | inactive | inactive | inactive | – | – | – | – | –
7 | CCN(CC)CCOC(=O)C(O)(c1ccccc1)c1ccccc1 | inactive | inactive | inactive | 5490 nM (active) | inactive | – | inactive | inactive | 31.2 | –
8 | COc1ccc2c(c1OC)CN1CCc3cc4c(cc3C1C2)OCO4 (stereo not given) | inactive | inactive | inactive | 30.9 nM (active) | 19500 nM (active) | – | – | – | – | –
9 | NP(N)(=O)NC(=O)c1ccc(F)cc1 | inactive | inactive | inactive | inactive | inactive | – | – | – | – | inactive
10 | CC1OC(C)OC(C)O1 (stereo not given) | inactive | inactive | inactive | inactive | inactive | – | – | – | – | inactive
11 | Cc1ccc(-c2nc3ccc(C)cn3c2CC(=O)N(C)C)cc1 | inactive | inactive | inactive | – | inactive | – | – | – | – | inactive
